Test results from the antibiotic and cytotoxicity screens of Wong et al. (2023).
About 1,500 (3.8%) of roughly 39,000 compounds were called active. The list comes from a sample in which actives are over-represented; it also holds similar structures and randomly drawn compounds.

Test system: HSkMC (human skeletal muscle cells)
Experiment: cytotoxicity call (relative viability < 0.9)
Conditions: 10 µM

| SMILES | cytotoxicity call |
| --- | --- |
| C[C@H](CO)N1C[C@H](C)[C@@H](CN(C)Cc2ccc(Cl)c(Cl)c2)Oc2ccc(NS(=O)(=O)c3cccs3)cc2CC1=O | inactive |
| CC1(C)CC[C@]2(C(=O)O[C@@H]3O[C@H](CO)[C@@H](O)[C@H](O)[C@H]3O)CC[C@]3(C)C(=CC[C@H]4[C@@]5(C)CC[C@@H](O[C@@H]6O[C@H](C(=O)O)[C@@H](O[C@@H]7OC[C@@H](O)[C@H](O)[C@H]7O)[C@H](O[C@@H]7OC[C@](O)(CO)[C@H]7O)[C@H]6O)C(C)(C)[C@@H]5CC[C@]43C)[C@@H]2C1 | inactive |
| C[C@H](CO)N1C[C@H](C)[C@@H](CN(C)S(=O)(=O)c2ccc(F)cc2)Oc2ccc(NS(=O)(=O)c3ccc(F)cc3)cc2CC1=O | inactive |
| O=C1CSC(/N=C/c2ccccc2O)=NN1 | active |
| C[C@H](CO)N1C[C@H](C)[C@H](CN(C)CC2CCCCC2)Oc2c(NC(=O)Nc3ccc(C(F)(F)F)cc3)cccc2C1=O | inactive |
| C[C@@H]1CN([C@H](C)CO)C(=O)c2cc(NC(=O)NC3CCCCC3)ccc2O[C@@H](C)CCCCO[C@H]1CN(C)Cc1ccc(C(F)(F)F)cc1 | inactive |
| Cc1noc(C)c1NC(=O)N(C)C[C@H]1Oc2ncc(C#CCN(C)C)cc2C(=O)N([C@H](C)CO)C[C@H]1C | inactive |
| C[C@@H]1CN([C@@H](C)CO)S(=O)(=O)c2ccc(C#CCC3CCCC3)cc2O[C@@H]1CN(C)C(=O)c1cnccn1 | inactive |
| O=C(Nc1ccc(-c2nc3cc(NC(=O)c4ccccc4[N+](=O)[O-])ccc3o2)cc1)c1ccccc1[N+](=O)[O-] | inactive |
| COc1ccc(NC(=O)Nc2ccc3c(c2)C(=O)N([C@@H](C)CO)C[C@@H](C)[C@H](CN(C)C(=O)C2CCCCC2)OCCCC[C@H](C)O3)cc1 | inactive |
| C[C@@H]1CN([C@@H](C)CO)C(=O)CCCn2cc(nn2)CO[C@H]1CN(C)C(=O)Nc1cccc(Oc2ccccn2)c1 | inactive |
| C[C@H]1CN([C@@H](C)CO)C(=O)c2cc(NC(=O)Nc3cccc4ccccc34)ccc2O[C@@H]1CN(C)Cc1ccc(-c2ccccc2)cc1 | active |
| CO[C@H](CN(C)S(=O)(=O)c1ccc(C)cc1)[C@H](C)CN([C@@H](C)CO)S(=O)(=O)c1cccc(Cl)c1 | inactive |
| C[C@H]1CCCCO[C@H](CN(C)Cc2ccc(C(=O)O)cc2)[C@@H](C)CN([C@@H](C)CO)C(=O)c2cc(NC(=O)C3CCCCC3)ccc2O1 | inactive |
| COc1ccc(NC(=O)Nc2cccc3c2O[C@@H](CN(C)Cc2ccc(-c4ccccc4)cc2)[C@H](C)CN([C@@H](C)CO)C3=O)cc1 | inactive |
| C[C@@H]1CN([C@@H](C)CO)C(=O)c2cc(NC(=O)c3ccncc3)ccc2O[C@@H](C)CCCCO[C@H]1CN(C)C(=O)Nc1ccc2c(c1)OCO2 | inactive |
| COCC#Cc1ccc2c(c1)O[C@H](CN(C)S(=O)(=O)c1ccc(F)cc1)[C@@H](C)CN([C@H](C)CO)S2(=O)=O | inactive |
| C[C@H]1NC(=O)[C@H](Cc2ccccc2)NC(=O)[C@@]23C(=O)N[C@@H](Cc4ccccc4)[C@@H]2[C@H](C)[C@@]2(C)O[C@H]2[C@H]3/C=C/C/C=C\CNC1=O | inactive |

| SMILES | cytotoxicity call |
| --- | --- |
| C[C@H]1CN([C@@H](C)CO)C(=O)Cc2cc(NC(=O)Nc3cc(Cl)cc(Cl)c3)ccc2O[C@H]1CN(C)S(=O)(=O)c1ccc(Oc2ccccc2)cc1 | inactive |
| C[C@@H]1CCCCO[C@@H](CN(C)C(=O)CCC(F)(F)F)[C@@H](C)CN([C@@H](C)CO)C(=O)c2cc(NC(=O)Nc3ccccc3)ccc2O1 | inactive |
| C[C@@H]1CN([C@@H](C)CO)C(=O)c2cc(NS(=O)(=O)c3ccc(Cl)cc3)ccc2O[C@@H]1CN(C)Cc1ccc(Oc2ccccc2)cc1 | active |
| CC(C)N1C[C@H](C)[C@@H](CN(C)Cc2ccc(Oc3ccccc3)cc2)Oc2c(NC(=O)C3CCN(C)CC3)cccc2C1=O | inactive |
| C[C@H]1CN([C@@H](C)CO)C(=O)c2cccc(NS(=O)(=O)c3cccs3)c2O[C@H]1CN(C)S(=O)(=O)c1ccc(F)cc1 | inactive |
| O=C(O)[C@H]1C[C@H]2C(=O)NCC(=O)N2[C@H]1c1ccc(O)cc1 | inactive |
| C[C@@H]1CN([C@@H](C)CO)C(=O)c2cc(NC(=O)CCC(F)(F)F)ccc2O[C@@H](C)CCCCO[C@@H]1CN(C)C(=O)CCC(F)(F)F | inactive |
| O=C(O)CSCC(=O)N1CCCCC1 | inactive |
| C=CCN1C(=O)[C@]2(O[C@H](CCO)[C@@H]([Si](C)(C)c3ccc(OC)cc3)[C@@H]2C)c2cc(N(C=O)c3ccccc3)ccc21 | active |
| C[C@H](CO)N1C[C@H](C)[C@H](CN(C)Cc2ccc(Cl)c(Cl)c2)Oc2ccc(NC(=O)Nc3ccc(F)cc3)cc2C1=O | active |
| Cc1noc(C)c1NC(=O)Nc1ccc2c(c1)CC(=O)N([C@@H](C)CO)C[C@@H](C)[C@@H](CN(C)Cc1ccc(-c3ccccc3)cc1)O2 | inactive |
| C[C@@H]1CN([C@@H](C)CO)C(=O)c2cc(NC(=O)Nc3ccc(F)cc3)ccc2O[C@@H](C)CCCCO[C@@H]1CN(C)C(=O)CCCN(C)C | inactive |
| COCC#Cc1ccc2c(c1)O[C@H](CN(C)S(=O)(=O)c1cccc(F)c1)[C@@H](C)CN([C@@H](C)CO)S2(=O)=O | inactive |
| CO[C@H]1CN(C)C(=O)c2cc(NS(=O)(=O)CC(F)(F)F)ccc2OC[C@@H](C)N(C(=O)NC(C)C)C[C@@H]1C | inactive |
| CC(C)NC(=O)N(C)C[C@@H]1Oc2ccc(NS(=O)(=O)c3ccccc3)cc2C(=O)N([C@H](C)CO)C[C@@H]1C | inactive |
| C[C@@H]1CCCCO[C@@H](CN(C)CC2CC2)[C@H](C)CN([C@@H](C)CO)C(=O)c2cc(NC(=O)Nc3ccc(C(F)(F)F)cc3)ccc2O1 | inactive |
| C[C@@H]1CN([C@H](C)CO)C(=O)c2c(c3ccccc3n2C)-c2ccccc2CO[C@H]1CN(C)C(=O)Nc1ccc(-c2ccccc2)cc1 | inactive |
